The panel holds about 79,000 compounds, 15% with a hit somewhere; the sample as a whole holds those more often. Unmarked numbers belong to inactive results. Active and inactive are the calls of the source. No stated cut-off is given here; in the data, active means growth inhibition above about 70%; inactive means the rest.
Columns and labels:
[1] = NCI Yeast Anticancer Drug Screen. Data for the rad50 strain (AID 155);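 further: 0% = growth of vehicle-only cultures of the same strain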; details: S. cerevisiae rad50 strain growth inhibition; at 50.0 µM; hits give high values
Method in brief: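 A DNA repair-deficient yeast mutant serves as the test organism; compound-induced growth inhibition is calculated against vehicle-treated cells.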

[2] = NCI Yeast Anticancer Drug Screen. Data for the mec2-1 strain (AID 157); details: S. cerevisiae mec2-1 strain, at 50.0 µM, hits give high values
Method in brief: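 Vehicle-treated cultures served as reference for growth inhibition of compound-exposed mec2-1 yeast.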

[3] = NCI Yeast Anticancer Drug Screen. Data for the sgs1 mgt1 strain (AID 161);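 further: 0% = growth of cultures given vehicle only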; details: S. cerevisiae sgs1 mgt1 strain, at 50.0 µM, hits give high values
Method in brief: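 Read-out: growth inhibition vs vehicle controls. Cells: mutant yeast strain deficient in DNA damage repair.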

[4] = NCI Yeast Anticancer Drug Screen. Data for the cln2 rad14 strain (AID 165);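 further: 0% = growth equal to vehicle treated cultures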; details: S. cerevisiae cln2 rad14 strain, at 50.0 µM, hits give high values
Method in brief: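 Each compound was tested on cln2 rad14 yeast. Inhibition of growth was calculated against vehicle-exposed controls.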

[5] = NCI Yeast Anticancer Drug Screen. Data for the bub3 strain (AID 167); details: S. cerevisiae bub3 mutant strain, at 50.0 µM, hits give high values
Method in brief: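 Inhibition values come from growth of compound-treated mutant yeast normalised to vehicle-treated controls.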

[6] = NCI Yeast Anticancer Drug Screen. Data for the mlh1 rad18 strain (AID 175); details: S. cerevisiae mlh1 rad18 strain growth inhibition; at 50.0 µM; hits give high values
Method in brief: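 Vehicle-treated cultures served as the reference for growth inhibition in a yeast strain carrying DNA damage repair alterations exposed to each compound.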

COc1ccc(C(=O)C(CN(C)C)CN(C)C)cc1OC
growth inhibition [1]: 30.6%
growth inhibition [2]: 9.55%
growth inhibition [3]: -14.1%
growth inhibition [4]: -5.9%
growth inhibition [5]: -11.7%
growth inhibition [6]: -18.4%

O=CC(O)C(O)C(O)C1CNC(=S)O1 (stereo unspecified)
growth inhibition [1]: 4.9%
growth inhibition [2]: -14.7%
growth inhibition [3]: -10.3%
growth inhibition [4]: -2.25%
growth inhibition [5]: 4.05%
growth inhibition [6]: 6.9%

CN1CCC2(CC1)C(=O)N(NC(N)=O)C(=O)C2c1ccccc1 (stereo unspecified)
growth inhibition [1]: 15%
growth inhibition [2]: 2.15%
growth inhibition [3]: 5.7%
growth inhibition [4]: 1.2%
growth inhibition [5]: 1%
growth inhibition [6]: 13.8%

Cc1nn2c(=O)n(-c3cccc(-n4nnc5c(-c6ccccc6)c(C)nn5c4=O)c3C)nnc2c1-c1ccccc1
growth inhibition [1]: 33.9%
growth inhibition [2]: 40.4%
growth inhibition [3]: 30.2%
growth inhibition [4]: 46.1%
growth inhibition [5]: 43.2%
growth inhibition [6]: 43.9%

CCCC(=O)OCc1ccc(Cl)c(Cl)c1
growth inhibition [1]: 21.6%
growth inhibition [2]: 16%
growth inhibition [3]: 9.45%
growth inhibition [4]: 8%
growth inhibition [5]: 9.15%
growth inhibition [6]: -3.85%

CCO/C(O)=c1/s/c(=C2/SC(=S)N(c3ccc(C)cc3)C2=O)n(-c2ccccc2)c1=N
growth inhibition [1]: -3.8%
growth inhibition [2]: -16.8%
growth inhibition [3]: -16.4%
growth inhibition [4]: -55.5%
growth inhibition [5]: -21.4%
growth inhibition [6]: -28.4%

O=c1c(O)c(O)c1=O
growth inhibition [1]: 1.3%
growth inhibition [2]: -7%
growth inhibition [3]: 0.8%
growth inhibition [4]: 0.7%
growth inhibition [5]: 9.3%
growth inhibition [6]: -15.5%

CCCCOC(=O)C(C)OC(=O)/C=C\C(=O)OC(C)C(=O)OCCCC (stereo unspecified)
growth inhibition [1]: 7.5%
growth inhibition [2]: -7.5%
growth inhibition [3]: 6.9%
growth inhibition [4]: 4.05%
growth inhibition [5]: 2.4%
growth inhibition [6]: 15.9%

CC(=O)NCC(=O)O
growth inhibition [1]: 3.7%
growth inhibition [2]: -8.75%
growth inhibition [3]: -35.1%
growth inhibition [4]: -7.1%
growth inhibition [5]: -9.6%
growth inhibition [6]: -10.1%

C=C(C)C(=O)OC1C(C(C)CCCO)=C(CO)CC2OC(=O)C(=C)C21 (stereo unspecified)
growth inhibition [1]: -15.9%
growth inhibition [2]: -29.1%
growth inhibition [3]: -14.5%
growth inhibition [4]: -7.7%
growth inhibition [5]: -10.3%
growth inhibition [6]: -29.1%

N#CC12CC=C(c3ccccc3)N=C1NC(c1ccccc1)=CC2 (stereo unspecified)
growth inhibition [1]: -25.9%
growth inhibition [2]: -35.5%
growth inhibition [3]: -31.7%
growth inhibition [4]: -38.4%
growth inhibition [5]: -1.65%
growth inhibition [6]: -34.1%

Cc1c(C)n(C)c(=S)n(C)c1=S
growth inhibition [1]: 4.95%
growth inhibition [2]: 4.15%
growth inhibition [3]: 5.8%
growth inhibition [4]: 31.6%
growth inhibition [5]: 1.85%
growth inhibition [6]: 8.65%

O=C(O)/C=C(/C(=O)O)c1cccn1Cc1ccccc1
growth inhibition [1]: 6.7%
growth inhibition [2]: 14.2%
growth inhibition [3]: 19.6%
growth inhibition [4]: 17.4%
growth inhibition [5]: 13.4%
growth inhibition [6]: 16.4%

COC(=O)c1ccccc1CC1Cc2cc3c(cc2C1)CCC3
growth inhibition [1]: 20.5%
growth inhibition [2]: 7.1%
growth inhibition [3]: -0.7%
growth inhibition [4]: 12.9%
growth inhibition [5]: 4.3%
growth inhibition [6]: 5.45%

CCCC(Sc1nc(N)nc2nc[nH]c12)C(=O)O (stereo unspecified)
growth inhibition [1]: -18.7%
growth inhibition [2]: -10.2%
growth inhibition [3]: -26.3%
growth inhibition [4]: -24.3%
growth inhibition [5]: -29%
growth inhibition [6]: 4.9%

CNC(=O)OCc1c(COC(=O)NC)c(-c2ccsc2)n2c1CCC2
growth inhibition [1]: 17.5%
growth inhibition [2]: 13.6%
growth inhibition [3]: 37.1%
growth inhibition [4]: -5.6%
growth inhibition [5]: -22.4%
growth inhibition [6]: 8.25%

Cc1cc(N=Nc2ccc(S(=O)(=O)O)c3ccccc23)ccc1O
growth inhibition [1]: -33.6%
growth inhibition [2]: 9.75%
growth inhibition [3]: -5.1%
growth inhibition [4]: -66.1%
growth inhibition [5]: 12.9%
growth inhibition [6]: -5.6%

COc1ccc([N+](=O)[O-])c(C(OC(C)=O)OC(C)=O)c1OC(C)=O
growth inhibition [1]: 4%
growth inhibition [2]: 5.6%
growth inhibition [3]: 20.2%
growth inhibition [4]: 9%
growth inhibition [5]: 1.15%
growth inhibition [6]: -9.4%

CCCCOC(=O)/C=C/C(=O)N1CCN(C(=O)/C=C/C(=O)OCCCC)C(C)C1 (stereo unspecified)
growth inhibition [1]: 33.7%
growth inhibition [2]: 24.7%
growth inhibition [3]: 20.8%
growth inhibition [4]: -11.1%
growth inhibition [5]: 24.9%
growth inhibition [6]: 34.6%

CNc1ncnc2[nH]ncc12
growth inhibition [1]: 18.4%
growth inhibition [2]: -0.85%
growth inhibition [3]: 6.25%
growth inhibition [4]: -18.2%
growth inhibition [5]: -7.05%
growth inhibition [6]: 1.35%

COc1ccc(C(=O)c2ccccc2)c(OC(=O)Nc2c(Cl)cccc2Cl)c1
growth inhibition [1]: -4.25%
growth inhibition [2]: -23.9%
growth inhibition [3]: 10.2%
growth inhibition [4]: 1.05%
growth inhibition [5]: -0.1%
growth inhibition [6]: 22.6%

Cc1nc2ccc(N)cc2[nH]c1=O
growth inhibition [1]: 16.9%
growth inhibition [2]: 7%
growth inhibition [3]: 12.8%
growth inhibition [4]: 14.5%
growth inhibition [5]: 6.5%
growth inhibition [6]: 25.3%

CC(C)c1cc(CN(C)C)c(O)c(C(C)(C)C)c1
growth inhibition [1]: -25.4%
growth inhibition [2]: 23.2%
growth inhibition [3]: -43.5%
growth inhibition [4]: -40%
growth inhibition [5]: -14.3%
growth inhibition [6]: -8.3%

CC(=O)N1CN=C2Sc3ccccc3N2C1
growth inhibition [1]: 4.05%
growth inhibition [2]: 0.2%
growth inhibition [3]: 8.45%
growth inhibition [4]: -16%
growth inhibition [5]: 13.2%
growth inhibition [6]: 18.5%

Cc1ccc(C)c(NC(=O)C(=O)C2C(=O)C3=C(CC2(C)C)Nc2ccccc2S3)c1 (stereo unspecified)
growth inhibition [1]: -21.2%
growth inhibition [2]: -20.2%
growth inhibition [3]: -14.1%
growth inhibition [4]: -21.5%
growth inhibition [5]: -28.4%
growth inhibition [6]: -33%

CCCOc1ccccc1C(=O)N1CCOCC1
growth inhibition [1]: 25%
growth inhibition [2]: -0.25%
growth inhibition [3]: 7.8%
growth inhibition [4]: 16.1%
growth inhibition [5]: 8.8%
growth inhibition [6]: 15.8%

CC(=O)c1cnn(C(N)=O)c1C
growth inhibition [1]: -42.6%
growth inhibition [2]: -18.5%
growth inhibition [3]: -23.7%
growth inhibition [4]: -46.5%
growth inhibition [5]: 13.5%
growth inhibition [6]: -5.75%

O=C(Cc1nc(-c2ccccc2)cc(=O)n1-c1ccccc1Cl)c1ccncc1
growth inhibition [1]: 32.4%
growth inhibition [2]: 12.5%
growth inhibition [3]: -6.3%
growth inhibition [4]: 21.2%
growth inhibition [5]: -1.2%
growth inhibition [6]: 20.4%

CN(C)C(=O)Nc1cccc2c(NC(=O)N(C)C)cccc12
growth inhibition [1]: -1.4%
growth inhibition [2]: 4.4%
growth inhibition [3]: 10.7%
growth inhibition [4]: 11.9%
growth inhibition [5]: -4.45%
growth inhibition [6]: -1.55%

CC1=C(O)/C(=C/C(C)CCC/C(C)=C/C=C/C(C)CCCc2ccoc2)OC1=O (stereo unspecified)
growth inhibition [1]: 3.05%
growth inhibition [2]: -4.65%
growth inhibition [3]: 2.9%
growth inhibition [4]: 23.8%
growth inhibition [5]: 7.45%
growth inhibition [6]: 3.1%

O=C(Nc1cccc(Cl)c1)Nc1ccc(Sc2ccc(Cl)cc2)o1
growth inhibition [1]: 55.1%
growth inhibition [2]: 7%
growth inhibition [3]: 70.6% (active)
growth inhibition [4]: 29.9%
growth inhibition [5]: 47.6%
growth inhibition [6]: 69.8%

O=C1CSC(c2ccccc2)N1O (stereo unspecified)
growth inhibition [1]: -11.4%
growth inhibition [2]: -5%
growth inhibition [3]: -22%
growth inhibition [4]: -51.5%
growth inhibition [5]: -7.5%
growth inhibition [6]: -7.7%

COC(=O)c1ccc(Cl)c(Cl)c1Cl
growth inhibition [1]: -3.6%
growth inhibition [2]: -7.35%
growth inhibition [3]: -19.6%
growth inhibition [4]: -11.8%
growth inhibition [5]: 6.1%
growth inhibition [6]: -26.3%

Nc1nc(=O)n(C2OC(CO)C(O)C2O)cc1F (stereo unspecified)
growth inhibition [1]: 10.8%
growth inhibition [2]: -10.2%
growth inhibition [3]: 4.4%
growth inhibition [4]: -3.1%
growth inhibition [5]: 11.5%
growth inhibition [6]: 7.6%

OC(CC(O)(C(F)(F)F)C(F)(F)F)c1cccs1 (stereo unspecified)
growth inhibition [1]: -1.95%
growth inhibition [2]: 13.6%
growth inhibition [3]: 4.6%
growth inhibition [4]: 51.5%
growth inhibition [5]: -5.45%
growth inhibition [6]: 12.9%

COc1cc(N=Nc2ccccc2)cc(/C=N\NC(=S)Nc2cccc(C)c2)c1O
growth inhibition [1]: 35.2%
growth inhibition [2]: 19.9%
growth inhibition [3]: 29.8%
growth inhibition [4]: 24.9%
growth inhibition [5]: -8.15%
growth inhibition [6]: 39.7%

Reference: PubChem BioAssay (NCI)
